# Test results from PubChem BioAssay (NCATS).
# Several values for one entry are separate records, joined by “and”; a condition that tells them apart may be missing. Equal entries are not always repeated. Results filed as inconclusive are left out. Where a call stands in place of a potency, no number is given. A number with no mark means an inactive call. Activity calls are given as the source filed them. Unless noted, the call rests on the fitted dose curve; in most records, active means well fitted curve in the direction sought with a large enough effect; inconclusive means small, poorly fitted or top-dose-only effect, or another doubt; inactive means no such curve, though single readings can be large; an effect the other way counts as inactive or inconclusive.
# Assays:
# [1] = target: Cellular tumor antigen p53 (Homo sapiens) (UniProt P04637); assay: Primary qHTS for small molecule compounds that upregulate eGFP-tagged delta133p53alpha (in N-terminal) cells. (AID 2060322); conditions: NCI-H358 eGFP-delta133p53alpha fluorescence, 24 h; activation: active compounds read high; further: series mostly up to about 56 µM; nearly all actives have a fitted effect of over 75% in size
# Sequence of Cellular tumor antigen p53 (Homo sapiens) (P04637 whole entry, looked up): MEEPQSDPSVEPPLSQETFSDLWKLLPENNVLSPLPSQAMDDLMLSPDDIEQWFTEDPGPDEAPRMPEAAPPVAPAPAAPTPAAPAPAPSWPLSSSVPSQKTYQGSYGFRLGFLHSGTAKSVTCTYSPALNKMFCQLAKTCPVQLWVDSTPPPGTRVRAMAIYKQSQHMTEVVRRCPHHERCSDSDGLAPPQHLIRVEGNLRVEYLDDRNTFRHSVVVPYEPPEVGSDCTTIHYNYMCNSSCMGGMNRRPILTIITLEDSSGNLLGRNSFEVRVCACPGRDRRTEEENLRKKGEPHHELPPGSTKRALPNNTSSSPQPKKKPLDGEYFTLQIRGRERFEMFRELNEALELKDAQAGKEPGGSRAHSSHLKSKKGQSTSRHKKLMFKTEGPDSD
# Procedure, shortened: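 NCI-H358 cells pre-induced 24 h with 10 ng/ml doxycycline to express N-terminal eGFP-delta133p53alpha, then dosed 24 h at 37C without doxycycline; fixed, Hoechst-stained, GFP intensity by laser scanning cytometry, normalized to DMSO (0%) and 57.5 uM 5-azacytidine (100%).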
# [2] = target: Cellular tumor antigen p53 (Homo sapiens) (UniProt P04637); assay: Primary qHTS for small molecule compounds that upregulate eGFP-tagged delta133p53alpha (in C-terminal) cells. (AID 2060324)
# Procedure, shortened: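 NCI-H358 cells with doxycycline-inducible D133p53a-eGFP (C-terminal tag), pre-induced 24 h with 100 ng/ml doxycycline, plated 800/well in doxycycline-free medium and treated 24 h at 37 °C with compound titrations. Cells were then fixed and Hoechst-stained, and GFP intensity was read by laser scanning cytometry.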
# [3] = target: Aldehyde dehydrogenase, mitochondrial (Homo sapiens) (UniProt P05091); assay: qHTS for Inhibitors of the Aldehyde Dehydrogenase Family (ALDH2) Validation screens (AID 2061302; active means well fitted inhibition curve with a large enough effect; title and protocol of this record describe different tests)
# [4] = target: Retinaldehyde dehydrogenase 3 (Homo sapiens) (UniProt P47895); assay: qHTS for Inhibitors of the Aldehyde Dehydrogenase Family (ALDH1A3) Validation screen (AID 2061312); further: nearly all actives have a fitted effect of over 45% in size
# [5] = BET inhibitor-based combinations targeting novel dependencies in MECOM-rearranged (r) AML: SET-2 cell line (AID 2202231); conditions: SET-2 AML cells viability, CellTiter-Glo luminescence, 48 h; viability: active compounds read low, series mostly up to about 46 µM; further: nearly all actives have a fitted effect of over 35% in size
# Procedure, shortened: (§1)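 Luminescent ATP readout (CellTiter-Glo) after 48 hr drug exposure gives viability. Curves span 11 concentrations and are normalized to DMSO and empty wells. Activity is reported as area under the curve and its Z-transform within each cell line.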
# [6] = BET inhibitor-based combinations targeting novel dependencies in MECOM-rearranged (r) AML: MV-4-11 cell line (AID 2202233); further: nearly all actives have a fitted effect of over 45% in size; further: potency means the concentration at half of the fitted maximal effect
# Procedure, shortened: (§2)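 Luminescent ATP readout (CellTiter-Glo, 15 min at room temperature) after 48 hr drug exposure gave viability. Dose-response curves, normalized to DMSO and empty-well controls, were summarized as area under the curve and its mean-centred Z-score.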
# [7] = BET inhibitor-based combinations targeting novel dependencies in MECOM-rearranged (r) AML: HNT-34 cell line (AID 2202234); further: nearly all actives have a fitted effect of over 35% in size; further: potency means the concentration at half of the fitted maximal effect
# Procedure, shortened: as §2
# [8] = BET inhibitor-based combinations targeting novel dependencies in MECOM-rearranged (r) AML: UCSD-AML1 cell line (AID 2202235); further: nearly all actives have a fitted effect of over 40% in size; further: potency means the concentration at half of the fitted maximal effect
# Procedure, shortened: as §2
# [9] = BET inhibitor-based combinations targeting novel dependencies in MECOM-rearranged (r) AML: AML-191 cell line (AID 2202236; further: nearly all actives have a fitted effect of over 35% in size)
# Procedure, shortened: as §1
# [10] = BET inhibitor-based combinations targeting novel dependencies in MECOM-rearranged (r) AML: OCI-AML3 cell line (AID 2202232); conditions: Potency: OCI-AML3 viability; further: series mostly up to about 46 µM; nearly all actives have a fitted effect of over 35% in size
# Procedure, shortened: as §1
# [11] = BET inhibitor-based combinations targeting novel dependencies in MECOM-rearranged (r) AML: AML-194 cell line (AID 2202237; further: nearly all actives have a fitted effect of over 40% in size)
# Procedure, shortened: as §1
# [12] = target: Aldehyde dehydrogenase, mitochondrial (Homo sapiens) (UniProt P05091); assay: qHTS for Inhibitors of the Aldehyde Dehydrogenase Family (ALDH2) Primary screen (AID 2061308); further: nearly all actives have a fitted effect of over 55% in size
# [13] = target: Retinaldehyde dehydrogenase 3 (Homo sapiens) (UniProt P47895); assay: qHTS for Inhibitors of the Aldehyde Dehydrogenase Family (ALDH1A3) Primary screen (AID 2061315)
smiles,measurement,setting,value
NCC(O)c1ccc(O)cc1 (stereo not given),activation,[1],-4.18% and -26.8%
same,Potency,[2],inactive
same,Potency,[3],inactive
same,Potency,[4],inactive
Nc1ccncc1,activation,[1],-16.4% and 3.84%
same,Potency,[2],inactive
same,Potency,[3],inactive
same,Potency,[4],inactive
CC(N)[C@H](O)c1ccc(O)c(O)c1 (stereo not given in full),activation,[1],-12.2%
same,Potency,[2],inactive
same,Potency,[3],inactive
same,Potency,[4],inactive
C[C@]12CCC3C(CC[C@H]4C[C@H](O)CC[C@]34C)C1CC[C@@H]2C(=O)CO (stereo not given in full),activation,[1],-8.4%
same,Potency,[2],inactive
same,Potency,[3],inactive
same,Potency,[4],inactive
NCC(CP(=O)(O)O)c1ccc(Cl)cc1 (stereo not given),activation,[1],-1.72%
same,Potency,[2],inactive
same,Potency,[3],inactive
same,Potency,[4],inactive
O=P1(N(CCCl)CCCl)NCCCO1 (stereo not given),activation,[1],-25.4% and -10.4% and -10.6%
same,Potency,[2],inactive
same,Potency,[3],inactive
same,viability,[5],114%
same,Potency,[6],inactive
same,Potency,[7],inactive
same,Potency,[8],inactive
same,Potency,[9],inactive
C[C@H](Cc1ccc2c(c1)OC(C(=O)O)(C(=O)O)O2)NC[C@H](O)c1cccc(Cl)c1,activation,[1],-6.85%
same,Potency,[2],inactive
same,Potency,[3],inactive
same,Potency,[4],inactive
CCNC(=O)[C@H]1O[C@@H](n2cnc3c(N)ncnc32)[C@H](O)[C@@H]1O,activation,[1],1.33%
same,Potency,[2],inactive
same,Potency,[3],inactive
same,Potency,[4],inactive
NC(CP(=O)(O)O)C(=O)O (stereo not given),activation,[1],-3.82%
same,Potency,[2],inactive
same,Potency,[3],inactive
same,Potency,[4],inactive
COc1ccc(CNC(=O)/C=C/c2ccc3[nH]cc(CCN(C)C)c3c2)cc1,activation,[1],13.3%
same,Potency,[2],inactive
same,Potency,[3],inactive
same,Potency,[4],inactive
NC(=O)CN1CC(O)CC1=O (stereo not given),activation,[1],-34.2%
same,Potency,[2],inactive
same,Potency,[3],inactive
same,Potency,[4],inactive
CC(C)c1cccc(C(C)C)c1O,activation,[1],0.683% and -5.08% and -18.8%
same,Potency,[2],inactive
same,Potency,[3],inactive
same,Potency,[4],inactive
same,viability,[5],105%
same,Potency,[10],inactive
same,Potency,[7],inactive
same,Potency,[11],inactive
C[C@]12N[C@H](Cc3ccccc31)c1ccccc12,activation,[1],-0.686%
same,Potency,[2],inactive
same,Potency,[3],inactive
same,Potency,[4],inactive
O=c1[nH]oc2c1CCNC2,activation,[1],-18.6% and 14.5%
same,Potency,[2],inactive
same,Potency,[3],inactive
same,Potency,[4],inactive
NCCc1c[nH]c2ccccc12,activation,[1],-5.39%
same,Potency,[2],inactive
same,Potency,[3],inactive
same,Potency,[4],inactive
NCC1(CC(=O)O)CCCCC1,activation,[1],-0.945% and -3.35% and 5.99%
same,Potency,[2],inactive
same,Potency,[3],inactive
same,Potency,[4],inactive
same,Potency,[8],inactive
N[C@@]1(C(=O)O)CC[C@@H](C(=O)O)C1,activation,[1],21.8%
same,Potency,[2],inactive
same,Potency,[3],inactive
same,Potency,[4],inactive
CCCn1c(=O)c2[nH]c(C3CCCC3)nc2n(CCCOC(=O)c2ccc(S(=O)(=O)F)cc2)c1=O,activation,[1],11.3%
same,Potency,[2],inactive
same,Potency,[3],inactive
same,Potency,[4],inactive
COC(=O)N1CCN(C(=O)Cc2ccc(Cl)c(Cl)c2)C(CN2CCCC2)C1 (stereo not given),activation,[1],5.56%
same,Potency,[2],inactive
same,Potency,[3],inactive
same,Potency,[4],inactive
CN1C2CCC1CC(OC(=O)c1cc(Cl)cc(Cl)c1)C2 (stereo not given),activation,[1],-57.3%
same,Potency,[2],inactive
same,Potency,[3],inactive
same,Potency,[4],inactive
CCCN1CCO[C@@H]2c3cc(O)ccc3OC[C@H]21,activation,[1],-9.95%
same,Potency,[2],inactive
same,Potency,[3],inactive
same,viability,[5],92%
same,Potency,[7],inactive
same,Potency,[8],inactive
same,Potency,[11],inactive
S=C(NC1CCCCC1)N1CCC(c2cnc[nH]2)CC1,Potency,[12],inactive
same,Potency,[13],inactive
CC(O)(CS(=O)(=O)c1ccc(F)cc1)C(=O)Nc1ccc(C#N)c(C(F)(F)F)c1 (stereo not given),Potency,[12],inactive
same,Potency,[13],inactive
same,viability,[5],92.1%
same,Potency,[7],inactive
same,Potency,[8],inactive
same,Potency,[9],inactive
CC[C@@]1(O)C(=O)OCc2c1cc1n(c2=O)Cc2cc3ccccc3nc2-1,Potency,[6],7.4 nM (active)
same,Potency,[7],5.3 nM (active)
same,Potency,[8],10.5 nM (active)
Nc1ccc(CCN2CCN(c3cccc(C(F)(F)F)c3)CC2)cc1,activation,[1],-62.8%
same,Potency,[3],inactive
same,Potency,[4],inactive
C[C@H](N)CN1CCc2ccc(Br)cc21,activation,[1],5.22%
same,Potency,[3],inactive
same,Potency,[4],inactive
O=C(CCCN1CCC2(CC1)C(=O)NCN2c1ccccc1)c1ccc(F)cc1,activation,[1],-10.7% and -39.7%
same,Potency,[3],inactive
same,Potency,[4],inactive
CC(C)(C)c1o[nH]c(=O)c1CC(N)C(=O)O (stereo not given),activation,[1],-13.9%
same,Potency,[3],inactive
same,Potency,[4],inactive
CN1C2CCC1CC(OC(c1ccccc1)c1ccccc1N)C2 (stereo not given),activation,[1],-67.5%
same,Potency,[3],inactive
same,Potency,[4],inactive
CCN1C[C@@]2(COC)C3[C@@H](OC)C4[C@@H]1C3([C@@H]1C[C@]3(O)[C@H](OC(=O)c5ccccc5)[C@@H]1[C@]4(OC(C)=O)[C@@H](O)[C@@H]3OC)[C@H](OC)C[C@H]2O,activation,[1],-12.5%
same,Potency,[3],inactive
same,Potency,[4],inactive
